Data from PubChem BioAssay (NCATS).
Records with an inconclusive call do not appear. A call without a number means that no potency is given here. Activity calls are given as the source filed them. The call rests on the fitted dose curve; in most records, active means well fitted curve in the direction sought with a large enough effect; inconclusive means small, poorly fitted or top-dose-only effect, or another doubt; inactive means no such curve, though single readings can be large; an effect the other way counts as inactive or inconclusive.

Tests used:
[1] = molecular target: Metallo-beta-lactamase type 2 (Klebsiella pneumoniae) (UniProt C7C422); assay: qHTS to identify inhibitors of the New Delhi Metallo-beta-lactamase (NDM): assay validation screen against the NCATS LOPAC Collection (AID 1794843); further: potency means the concentration at half of the fitted maximal effect
Summary of the method: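 NDM-1 at 2 nM final in 50 mM HEPES pH 7.0 with 1 uM ZnSO4 and 0.01% Tween20 was preincubated with library compounds in DMSO. Nitrocefin (50 uM stock) was then added, and absorbance at 485 nm was read at the kinetic plateau.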

[2] = molecular target: Glutathione peroxidase 1 (Homo sapiens) (UniProt P07203); assay: Primary qHTS Assay for Inhibitors of Recombinant Selenoprotein Glutathione Peroxidase 1 (GPX1) (AID 1845191); further: nearly all actives have a fitted effect of over 65% in size
Summary of the method: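 NADPH consumption tracked by fluorescence at 340/450 nm between t=0 and t=15 min, room temperature. Final mix: 10 nM GPX1, 100 nM glutathione reductase, 1 mM GSH, 0.5 mM NADPH, 0.5 mM cumene hydroperoxide, 0.01% BSA; 30 min compound–enzyme preincubation.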

[3] = molecular target: Phospholipid hydroperoxide glutathione peroxidase GPX4 (Homo sapiens) (UniProt P36969); assay: Primary qHTS Assay for Inhibitors of Recombinant Selenoprotein Glutathione Peroxidase 4 (GPX4) (AID 1845192); further: nearly all actives have a fitted effect of over 65% in size
Summary of the method: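 NADPH consumption followed by fluorescence at 340/450 nm, t=0 and after 15 min at room temperature. Reaction started with cumene hydroperoxide (0.5 mM final) after 30 min compound–GPX4 preincubation; final 200 nM GPX4, 100 nM GR, 1 mM GSH, 0.5 mM NADPH.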

[4] = Viability counterscreen for agonist of constitutive androstane receptor (CAR) against the NCATS DSHEA and TCM libraries (AID 1794838);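 further: cells exposed to compound for 24 h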
Summary of the method: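 Cell viability, from CellTiter-Fluor fluorescence (405/540 nm), was scored after a 24 h, 37C exposure of HepG2 cells carrying CYP2B6 reporter and hCAR to test substances in presence of 0.75 uM PK11195.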

[5] = molecular target: Nuclear receptor subfamily 1 group I member 3 (Homo sapiens) (UniProt Q14994); assay: Primary qHTS for agonist of constitutive androstane receptor (CAR) against the NCATS DSHEA and TCM libraries (AID 1794839);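 further: HepG2 cells expressing human CAR with a CYP2B6 reporter plus PK11195 antagonist; luciferase reporter luminescence read with ONE-Glo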
Summary of the method: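 Agonist mode in presence of hCAR antagonist PK11195 (0.75 µM final): test substances, 24 h, 37 °C, on HepG2-CYP2B6-hCAR cells. Same-well readouts: fluorescence viability, then ONE-Glo luminescence; CITCO as reference agonist.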

[6] = HepG2 viability counterscreen (readout 2: ATP content) against the NCATS DSHEA and TCM libraries (AID 1794840);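 further: HepG2 cells exposed to substances for about 24 h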
Summary of the method: (§1)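 Readout 1: cellular protease activity, GF-AFC substrate (25 uM final, 30 min, fluorescence 380/510 nm). Readout 2: ATP content by CellTiter-Glo luminescence after 30 min at RT. Both follow ~24 h exposure of HepG2 cells (1,000/well) to substances.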

[7] = HepG2 viability counterscreen (readout 1: protease activity) against the NCATS DSHEA and TCM libraries (AID 1794841);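 further: cells exposed to compounds for about 24 h before the protease read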
Summary of the method: as §1

[8] = molecular target: Luciferin 4-monooxygenase (Photinus pyralis) (UniProt P08659); assay: Primary firefly luciferase (FLuc) qHTS assay for identification of artifact compounds. (AID 1845220); further: series mostly up to about 54 µM; nearly all actives have a fitted effect of over 60% in size
Summary of the method: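 Cell-free, 1536-well qHTS. Buffer pH 7.6 with 0.01% Tween-20 and 0.05% BSA; 10 uM D-luciferin, 10 uM ATP; 10 nM P. pyralis luciferase; luminescence after 5 min.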

[9] = Primary fluorescence-based thiol-reactive (MSTI) qHTS assay for identification of artifact compounds. (AID 1845221);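 further: series mostly up to about 54 µM; thiol-reactive compounds lower the probe fluorescence signal; nearly all actives have a fitted effect of over 65% in size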
Summary of the method: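 Thiol-reactive compounds detected by quenching of 4 uM MSTI fluorescence (525/598 nm) after 1 h room-temperature dark incubation in PBS pH 7.4, 2% DMSO. qHTS titration; percent inhibition Hill-fitted against Acetyl-MSTI/MSTI controls.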

[10] = test system: Nanoluciferase (engineered Oplophorus gracilirostris luciferase); assay: Primary Nanoluciferase (NLuc) qHTS assay for identification of artifact compounds. (AID 1845222); further: series mostly up to about 54 µM
Summary of the method: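 Compounds are pinned into diluted (1:55) conditioned medium of NLuc-expressing S16 cells and held 15 min at room temperature protected from light. Nano-Glo substrate follows, and luminescence is read 5 min later.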

Metallo-beta-lactamase type 2 (Klebsiella pneumoniae), sequence (C7C422 whole entry, looked up): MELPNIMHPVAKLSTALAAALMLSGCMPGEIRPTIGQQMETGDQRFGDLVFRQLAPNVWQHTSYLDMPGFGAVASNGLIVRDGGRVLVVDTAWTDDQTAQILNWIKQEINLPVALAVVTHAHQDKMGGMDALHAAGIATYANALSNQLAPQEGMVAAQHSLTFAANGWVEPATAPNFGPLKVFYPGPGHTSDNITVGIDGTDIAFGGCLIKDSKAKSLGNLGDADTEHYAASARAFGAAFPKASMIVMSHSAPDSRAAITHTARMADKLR
Phospholipid hydroperoxide glutathione peroxidase GPX4 (Homo sapiens), sequence (P36969 whole entry, looked up): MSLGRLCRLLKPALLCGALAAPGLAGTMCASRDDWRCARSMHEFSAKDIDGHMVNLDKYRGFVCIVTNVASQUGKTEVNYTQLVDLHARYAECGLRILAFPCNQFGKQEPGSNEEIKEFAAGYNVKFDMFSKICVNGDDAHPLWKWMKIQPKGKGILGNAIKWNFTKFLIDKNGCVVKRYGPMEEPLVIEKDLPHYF
Glutathione peroxidase 1 (Homo sapiens), sequence (P07203 whole entry, looked up): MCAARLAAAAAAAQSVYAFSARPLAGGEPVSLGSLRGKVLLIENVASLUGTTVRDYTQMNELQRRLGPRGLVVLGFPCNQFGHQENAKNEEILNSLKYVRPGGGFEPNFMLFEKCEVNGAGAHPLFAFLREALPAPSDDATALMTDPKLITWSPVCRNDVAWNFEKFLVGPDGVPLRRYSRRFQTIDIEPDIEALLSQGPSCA
Nuclear receptor subfamily 1 group I member 3 (Homo sapiens), sequence (Q14994 whole entry, looked up): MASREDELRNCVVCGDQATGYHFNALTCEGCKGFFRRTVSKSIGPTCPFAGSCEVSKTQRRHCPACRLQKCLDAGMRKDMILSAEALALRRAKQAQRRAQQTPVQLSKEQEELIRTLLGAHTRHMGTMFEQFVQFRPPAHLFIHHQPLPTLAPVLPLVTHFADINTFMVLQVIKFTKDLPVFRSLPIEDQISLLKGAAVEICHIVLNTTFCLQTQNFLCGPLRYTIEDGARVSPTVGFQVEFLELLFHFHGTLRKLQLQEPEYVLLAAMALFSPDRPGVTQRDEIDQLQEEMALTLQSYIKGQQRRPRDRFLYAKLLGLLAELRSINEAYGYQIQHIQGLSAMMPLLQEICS

Compound: CC(N)c1cccc(Cl)c1Cl (configuration not stated)
- Potency [1]: inactive
- Potency [2]: inactive
- Potency [3]: inactive

Compound: CN(N=O)c1ccc(O)c(O)c1
- Potency [1]: 12.6 µM (active)
- Potency [2]: inactive

Compound: [Cl-].[Cl][Pt].[NH2-].[NH2-].c1ccncc1
- Potency [1]: 3.98 µM (active)
- Potency [2]: inactive

Compound: C[N+](C)(C)CC#CCN1CCCC1=O
- Potency [1]: inactive
- Potency [2]: inactive

Compound: COc1ccc(OC)c(C(O)C(C)N)c1 (configuration not stated)
- Potency [1]: inactive
- Potency [2]: inactive
- Potency [3]: inactive

Compound: C[C@H](N)Cc1cccc(C(F)(F)F)c1
- Potency [1]: inactive
- Potency [2]: inactive

Compound: CNC(C)C(O)c1ccc(O)cc1 (configuration not stated)
- outcome [4]: inactive
- outcome [5]: inactive
- outcome [6]: inactive
- outcome [7]: inactive

Compound: OC1CCCCC1N1CCC(c2ccccc2)CC1 (configuration not stated)
- Potency [1]: inactive
- Potency [2]: inactive

Compound: O=c1ccc2[nH]cc(C3=CCNCC3)c2[nH]1
- Potency [1]: inactive
- Potency [2]: inactive
- Potency [3]: inactive

Compound: C=CCN1C[C@@H](C)N([C@H](c2ccc(C(=O)N(CC)CC)cc2)c2cccc(OC)c2)C[C@@H]1C
- Potency [1]: inactive
- Potency [2]: inactive

Compound: NC(C(=O)O)c1cc(=O)[nH]o1 (configuration not stated)
- Potency [1]: inactive
- Potency [2]: inactive
- Potency [3]: inactive

Compound: C[N+]1(C)CCN(c2ccccc2)CC1
- Potency [1]: inactive
- Potency [2]: inactive

Compound: CC(C)(C)c1o[nH]c(=O)c1CC(N)C(=O)O (configuration not stated)
- Potency [1]: inactive
- Potency [2]: inactive
- Potency [3]: inactive

Compound: O=Cc1ccco1
- outcome [6]: inactive
- outcome [7]: inactive

Compound: CC(C)NP(=O)(NC(C)C)OP(=O)(NC(C)C)NC(C)C
- Potency [1]: inactive
- Potency [2]: inactive

Compound: COC1=CC(=O)O[C@@H](/C=C/c2ccccc2)C1
- outcome [6]: inactive
- outcome [7]: inactive
- Potency [2]: inactive
- Potency [3]: inactive
- Potency [8]: inactive
- Potency [9]: inactive
- outcome [10]: inactive

Compound: NCCc1c[nH]c2ccc(C(N)=O)cc12
- Potency [1]: inactive
- Potency [2]: inactive
- Potency [3]: inactive

Compound: CC(=O)c1c(O)c(C)c(O)c(Cc2c(O)c3c(c(C(=O)/C=C/c4ccccc4)c2O)OC(C)(C)C=C3)c1O
- Potency [1]: inactive
- Potency [2]: inactive
- Potency [3]: inactive

Compound: O=C1/C(=C/c2ccccc2)C[C@@]2(O)[C@H]3Cc4ccc(O)c5c4[C@@]2(CCN3CC2CC2)[C@H]1O5
- Potency [1]: inactive
- Potency [2]: inactive

Compound: CCCn1c(=O)c2[nH]c(C3CCCC3)nc2n(CCCOC(=O)c2ccc(S(=O)(=O)F)cc2)c1=O
- Potency [1]: inactive
- Potency [2]: inactive
- Potency [3]: inactive

Compound: CC(=O)OCC1=C(C(=O)O)N2C(=O)[C@@H](NC(=O)CCC[C@@H](N)C(=O)O)[C@H]2SC1
- Potency [1]: inactive
- Potency [2]: inactive
